From PubChem
Only some compounds are listed: those with a hit (about 2.8% of all), similar ones and a draw of the others.
SNCA viab count = GF-AFC viability counterscreen for inhibitors of alpha-synuclein gene (SNCA) expression; HEK-293-SNCA-luc viability, GF-AFC fluorescence, 24 h; Potency, µM (highest dose often 57.1 µM), without a hit: at the top dose activity change, negative = cytotoxicity, usual class: cytotoxic; 150,000 compounds, 0.12% hits;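 further: potency means the concentration at half of the fitted maximal effect; 0% = DMSO-treated cells and -100% = medium-only wells without cells; nearly all actives have a fitted effect of over 30% in size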
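HEK-293-SNCA-luc cells (1500/well) plated 24 h, then exposed 24 h to a dilution series; GF-AFC added 30 min at 37C, fluorescence 405/540 nm; normalised to medium-only and DMSO wells, Hill fit.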
IP6K1 inh = Primary qHTS assay for small molecule inhibitors of Inositol hexaphosphate kinase 1 (IP6K1) | Inositol hexakisphosphate kinase 1 (Homo sapiens), Q92551 | IP6K1 kinase, ADP-Glo luminescence, 2 h; hits give low values | activity change, % (series mostly up to about 58 µM) | 140,000 compounds, 0.81% hits; in the data active means activity change below about -25%; further: on the % scale 0 is the no-effect control and ±100 the full control effect
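ADP-Glo luminescence measures ADP made by human IP6K1 during a 2 h RT reaction with ATP/IP6 (mix at 1.3 mM/130 uM); top library doses 57.5 and 19.1 uM final.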
KDM5B inh = Primary screen for KDM5B Histone Demethylases FDH-coupled qHTS. Lysine-specific demethylase 5B (Homo sapiens), Q9UGL1. KDM5B demethylase, FDH-coupled NADH fluorescence (FDH is formaldehyde dehydrogenase). Potency, µM (highest dose often 57.7 µM), usual class: inhibitors. 220,000 compounds, 2.6% hits. AID 1347165, 2019; further: potency means the concentration at half of the fitted maximal effect; 0% is about no effect; nearly all actives have a fitted effect of over 70% in size
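Inhibition is measured as reduced NADH fluorescence generation from FDH coupling to formaldehyde release. Truncated KDM5BΔAP at 200 nM final acts on H3K4me3 peptide (12.5 µM in substrate mix) in pH 7.5 HEPES buffer with Tween-20, 30 min, room temperature.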
SNCA expr inh = Primary qHTS assay for inhibitors of alpha-synuclein gene (SNCA) expression; HEK-293 SNCA-luciferase knock-in, luminescence, 24 h; Potency, µM (series often up to 57.2 µM), for inactives: top-dose activity change, negative = inhibition, hits mostly inhibitors; 140,000 compounds, 0.17% hits; AID 1671194, 2021;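 further: potency means the concentration at half of the fitted maximal effect; plate controls were DMSO cells for no effect and cell-free wells for full effect; nearly all actives have a fitted effect of over 45% in size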
Active calls of the source: *; i = inactive; u = inconclusive; x = no result given; ! = not confirmed by another sample; [ ] = dose if it differs, or a comment. Unless noted, the call rests on the fitted dose curve; in most records, active means well fitted curve in the direction sought with a large enough effect; inconclusive means small, poorly fitted or top-dose-only effect, or another doubt; inactive means no such curve, though single readings can be large; an effect the other way counts as inactive or inconclusive.

SMILES | SNCA viab count | IP6K1 inh | KDM5B inh | SNCA expr inh
O=C(Nc1noc2ccccc12)c1ccc(Br)o1 | x | x | i | x
Cc1ccc(C)c(C(O)Cn2ccn3nc(-c4cccs4)cc3c2=O)c1 (configuration not stated) | -18.0% | -4.2 | 20µM* | 17.6%
COc1ccc(Oc2coc3cc(OC(=O)c4cccc(OC)c4)ccc3c2=O)cc1 | x | x | i | x
Cn1cc(-c2cnc3[nH]cc(CC(=O)NCc4cccc(F)c4)c3c2)cn1 | -1.5%[87.6 µM] | -16.4 | 31.6µM* | 21.0%[87.6 µM]
COc1nc2c(cc1CNC(=O)CC1CCCCC1)C(=O)N(C1CCCC1)C2 | -1.8% | 1.6 | i | -9.8%
Cc1nn(C)c(C)c1-c1ccnc(NCCC2(O)CCN(C)CC2)n1 | -7.9% | 0.7 | u | -18.7%
CCN(Cc1ccncc1)C(=O)CCC1CCN(S(=O)(=O)c2ccccc2)CC1 | 2.4% | 20.4 | i | -7.3%
O=C(CCc1ccnc(N2CCCC2)c1)N1CCN(c2cccc(Cl)c2)CC1 | 1.8% | -4.1 | 22.4µM* | u
C/C=C(\C)C(=O)O[C@H]1C=C(CO)C(=O)[C@H](OC(C)=O)[C@H]1C(C)C | u | 1.2 | x | x
Cn1cc(-c2cnc3[nH]cc(CC(=O)Nc4cccc(F)c4)c3c2)cn1 | -20.6%[87.6 µM] | -16.4 | 28.2µM* | -8.3%[87.6 µM]
Cc1ccc(C(=O)Nc2ccccc2C(=O)Cc2ccccc2)cc1 | x | x | i | x
O=C(N[C@H](Cc1ccccc1)C1CC(O)C1)c1cnn(Cc2ccccc2)c1 (some centres not stated) | 3.6% | -8.5 | i | 32.0%
OCC1(Cc2ccccc2F)CCCN(c2nccc(C(F)(F)F)n2)C1 (configuration not stated) | -6.1% | -4.8 | 25.1µM* | 6.7%
N#Cc1cccnc1-c1ccc(C(=O)N2CCC(NC(=O)c3ccccc3F)CC2)cc1 | 6.9%[12.5 µM] | -3.6 | x | -6.4%
CN(C)c1ccc(-c2noc([C@@H]3CCCN3Cc3cnc4ccccc4c3)n2)cn1 | -20.4%[87.6 µM] | 18.5 | 28.2µM* | -39.1%[87.6 µM]
O=C(NCCc1ccc(Cl)cc1)c1nc(-c2cccc(C(F)(F)F)c2)c2ccccn12 | 8.2% | -2.6 | 25.1µM* | -12.4%
COc1ccc(CNC(=O)COC(=O)CCSC)cc1 | x | x | i | x
CC1CCN(S(=O)(=O)c2ccc3nc(NCc4ccc(F)cc4)ccc3c2)CC1 | -26.1% | 3.3 | u | u
Cc1cc(SC(C)C(=O)NC(=O)NC2CC2)nc2c(C)cccc12 (configuration not stated) | x | x | i | x
CN(C)c1ccc(C(=O)OCn2nnc3ccccc3c2=O)cc1 | x | x | i | x
CC(=O)c1ccc(NC(=O)N[C@H]2CO[C@H]3[C@@H]2OC[C@@H]3n2nnnc2Oc2cccc(N(C)C)c2)cc1 | -7.5% | -23.7 | i | 27.7%
COCCN(C)C(=O)c1nc2nc(-c3ccccc3)c(Cl)cc2n1C | 1.9%[87.6 µM] | -1.4 | u | 2.6%[87.6 µM]
Cc1ccc(C(=O)N2CCN(c3nnc4cccc(C)n34)CC2)cc1C | -4.1% | 18.4 | 25.1µM* | 5.4%
CN(C)C(=O)N1Cc2ccccc2OC2(CCN(C(=O)c3ccnc(N)c3)CC2)C1 | 1.2% | -3.8 | 89.1µM* | 7.0%
COC[C@@H]1CN(c2ncccn2)C[C@H]1C(=O)O | 5.3% | 1.3 | 15.8µM* | -3.4%
SMILES | SNCA viab count | IP6K1 inh | KDM5B inh | SNCA expr inh
C=CCNC(=O)N[C@H]1CO[C@H]2[C@@H]1OC[C@@H]2Nc1nccc(-c2cccc(F)c2)n1 | -9.0%[87.6 µM] | -6.6 | 39.8µM* | -17.8%[87.6 µM]
CC(=O)Nc1ccc(C(=O)NC2CCN(c3cc(-c4cccs4)[nH]n3)C2)cc1 (configuration not stated) | -1.1% | 5.3 | 17.8µM* | u
Cc1c(NC(=O)c2nc3ccccc3n(C)c2=O)cccc1[N+](=O)[O-] | -5.7% | 37.2 | i | 20.2%
Cc1ccc(CNC(=O)CCc2ncc(-c3c(F)cccc3F)o2)cc1F | x | x | i | x
COCc1ccc2c(c1)c(OC(C)(C)C(=O)NCC(F)(F)F)nn2Cc1ccccc1 | -5.0%[87.6 µM] | -7.5 | u | -14.1%[87.6 µM]
CC(=O)Nc1cccc(-c2cc(C3=CCOCC3)c3cncn3c2)c1 | 13.6%[87.6 µM] | 6.6 | 39.8µM* | 17.9%[87.6 µM]
O=C(c1ccc(CS(=O)(=O)c2ccc(Br)cc2)o1)N1CCN(c2ccc(F)cc2)CC1 | 6.8% | 31.3 | i | 47.0%
COc1cccc(-c2nc(-c3nnn4c3COC(c3ccccc3Cl)C4)no2)c1OC (configuration not stated) | -6.9% | 11.4 | 14.1µM* | 4.0%
CCCCOC(=O)c1ccc(NC(=O)c2cc(=O)c3cc(CC)ccc3o2)cc1 | x | x | i | x
COc1ccc(NC(=O)c2cc3n(n2)CC(c2ccc(Br)cc2)OC3)cc1OC (configuration not stated) | u | 0.9 | u | -28.0%
Fc1ccc(-c2noc([C@@H]3Cc4nc[nH]c4CN3Cc3ccccc3)n2)cc1Cl | -6.7%[87.6 µM] | 0.2 | 35.5µM* | 47.5%[87.6 µM]
COCCn1c(N2CCN(Cc3ccccc3)CC2)nc2c1c(=O)[nH]c(=O)n2C | x | x | i | x
COc1cccc(NC(=O)N2CCc3nc4cc(-c5ccccc5Cl)[nH]n4c(=O)c3C2)c1 | -1.7% | 4.4 | 25.1µM* | u
CCCNC(=O)CCc1ccnc(N2CCOCC2)c1 | -1.2% | -6.8 | 28.2µM* | 2.9%
COCc1ccc2c(c1)c(OC(C)(C)C(=O)NC1CCOCC1)nn2Cc1ccccc1 | 3.0%[87.6 µM] | 1.8 | 28.2µM* | 20.8%[87.6 µM]
O=C(NC1CCN(c2cc(-c3ccc(F)cc3)[nH]n2)C1)c1c[nH]c2ccccc12 (configuration not stated) | u | 0.0 | 14.1µM* | u
C1=C(c2cc(-c3cccc(N4CCOCC4)c3)cn3cncc23)CCOC1 | -1.5%[87.6 µM] | -1.6 | u | 24.6%[87.6 µM]
COCc1nnc2n1CCC(NC(=O)c1ccn(C)n1)CC2 (configuration not stated) | -1.1% | 4.7 | i | 2.6%
COCCN1CC2(CCCN(C(=O)Nc3ccc4c(c3)OCO4)C2)CCC1=O (configuration not stated) | 0.2% | -7.9 | i | -8.1%
COc1ccc(-c2ccc3ncn(Cc4ccccn4)c(=O)c3n2)cc1F | -12.0%[87.6 µM] | 5.5 | 35.5µM* | 6.2%[87.6 µM]
N#Cc1ccc(CN2CCC3(COc4ccccc4C(=O)N3)C2)cc1 (configuration not stated) | 10.7%[87.6 µM] | 16.6 | 39.8µM* | -11.7%[87.6 µM]
CC(=O)c1ccc(NC(=O)CSc2nnc(-c3ccncc3)n2-c2ccccc2)cc1 | 1.2% | 7.7 | i | -10.0%
Cc1ccc(-c2cc3c(=O)n(CCNC(=O)c4ccc5cc[nH]c5c4)ccn3n2)cc1C | -14.8% | -5.4 | 35.5µM* | 24.9%
O=C(NC1CCN(c2cc(-c3cccs3)[nH]n2)C1)c1ccc(F)c(F)c1 (configuration not stated) | -8.7% | -4.4 | 12.6µM* | 2.6%
COc1ccccc1CN1CCc2nc(C(=O)Nc3ccc(Cl)cc3)oc2CC1 | u | 16.9 | 35.5µM* | u
O=C(NCCc1ccc(Cl)cc1)c1cc(Br)cn2ccnc12 | 10.0% | -0.1 | 31.6µM*! | 8.3%
Cc1ccc(NC(=O)CCc2nc3cccnc3n2-c2ccccc2)cc1Cl | -11.3% | 21.9 | i | 4.9%
